Laboratory results from PubChem BioAssay AID1745847 (National Center for Advancing Translational Sciences (NCATS), 2022).
Out of some 2,100 compounds screened, about 670 (32%) were called active. Roughly 50% stayed inconclusive and do not appear here. The call rests on the fitted dose curve; in most records, active means well fitted inhibition curve with a large enough effect; inconclusive means small, poorly fitted or top-dose-only effect; inactive means no such curve, though single readings can be large or run the other way. The list shows a part of the results.

assay: CMV-Luciferase Counterscreen for Inhibitors of ATXN expression; settings: HEK-293 CMV-luciferase reporter, luminescence, 24 h; series mostly up to 57.5 µM; further: nearly all actives have a fitted effect of over 55% in size
On the % scale 0 is the no-effect control and ±100 the full control effect; potency means the concentration at half of the fitted maximal effect.

SMILES	Potency	activity change, negative = inhibition
Cc1ccc(OCC(=O)N2CCN(c3nnc(-c4ccc(C)cc4)c4ccccc34)CC2)cc1	2.24 µM (active)	
CC(C)c1ccc2c(c1)C(N1CCNCC1)Cc1ccc(F)cc1S2 (stereo not given)	35.5 µM (active)	
Cc1ccc(S(=O)(=O)Nc2ccc(O)c3cccnc23)cc1	28.2 µM (active)	
O=C(c1ccc(F)cc1F)C1CCN(c2ccc([N+](=O)[O-])cn2)CC1	4.47 µM (active)	
CCOC(=O)COc1ccc(Br)cc1/C=C/c1[nH]c(=O)[nH]c(=O)c1[N+](=O)[O-]		3.24% [at 11.4 µM] (inactive)
COc1ccc(C(=O)N2CCN(c3nc(C4CC4)nc4sc(C)c(C)c34)CC2)cc1	17.8 µM (active)	
Cc1ccc(/C=C2/SC(=S)N(CCCC(=O)Nc3ccc(O)cc3)C2=O)cc1	2 µM (active)	
CCC1(O)C(=O)OCc2c1cc1n(c2=O)Cc2cc3cc(O)ccc3nc2-1 (stereo not given)	0.891 µM (active)	
O=c1c2ccccc2sc2c(CO)ccc(NCCN3CCCCC3)c12	22.4 µM (active)	
COc1cc(C=CC(=O)c2ccccc2)cc(OC)c1OC	inactive	
c1nc(CCO[C@H]2CCCCO2)cc2cc3c(cc12)OCO3	3.16 µM (active)	
CC1CCCN(S(=O)(=O)c2ccc(C(=O)Nc3nnc(-c4ccccc4Cl)o3)cc2)C1 (stereo not given)	1.26 µM (active)	
CCn1cc(C(=O)NCc2cccc(F)c2)c(=O)c2cc(F)c(N3CCN(C(=O)c4ccco4)CC3)cc21	15.8 µM (active)	
CC(NC(=O)Nc1cccc([N+](=O)[O-])c1)(C(F)(F)F)C(F)(F)F	17.8 µM (active)	
NC(Cc1ccc(Cl)cc1)c1csc(Nc2nccc(C(F)(F)F)n2)n1 (stereo not given)	inactive	
Cc1ccsc1/C=C/C1=Cc2c(sc(NC(=O)CSc3n[nH]c(N)n3)c2C#N)C(C)(C)C1	inactive	
CCOC(=O)c1ccc(/C=C2/C=C(c3ccccc3)N(c3ccc(Cl)c(C(=O)O)c3)C2=O)cc1	12.6 µM (active)	
Cn1c(/C=C/c2ccc(Cl)cc2)c([N+](=O)[O-])c(=O)n(C)c1=O	31.6 µM (active)	
Cc1cccc(OCC(=O)NCC(=O)N/N=C/c2cc(Br)cc(Br)c2O)c1	5.01 µM (active)	
CCOc1ccc(-c2c[n+]3c(n2-c2ccccc2)CCCCC3)cc1	6.31 µM (active)	
COc1cc(C(=O)O/N=C(\N)Cc2ccc([N+](=O)[O-])cc2)cc(OC)c1OC		-6.35% [at 11.4 µM] (inactive)
COc1cc(OC)cc(-c2cc3nc(C)c(CCC(=O)NCc4ccccc4)c(C)n3n2)c1	11.2 µM (active)	
Cc1ccc(C2CC(=O)Nc3c2ccc2ccccc32)cc1[N+](=O)[O-] (stereo not given)	17.8 µM (active)	

SMILES	Potency	activity change, negative = inhibition
CN(C)c1ccccc1-c1cc(NC=O)c2ncc(-c3cccc(C(F)(F)F)c3)n2c1		-12.7% [at 11.4 µM] (inactive)
COc1ccccc1/C=C\C(=O)NCC(=O)N/N=C/c1cccc(OC)c1O	12.6 µM (active)	
CC1(C)c2[nH]c3ccccc3c2C[C@H]2C(=O)N(Cc3ccccc3F)C(=O)N21	17.8 µM (active)	
Cc1ccc(S(=O)(=O)/C(=C/Cl)NC(=O)c2ccccc2)cc1	11.2 µM (active)	
CCCCOc1ccccc1NC(=O)Cn1c(-c2nonc2N)nc2ccccc21	inactive	
COc1ccccc1-c1ccc2c(c1)C(C)(Cc1cccc(F)c1)C(=O)N2 (stereo not given)	28.2 µM (active)	
Cc1ccc(-n2ncc(C(=O)Nc3ccc(Cl)cc3)c2C2CCNCC2)cc1C	inactive	
Cn1c(SCC(=O)Nc2cc(Cl)cc(Cl)c2)nnc1-c1ccc2nonc2c1		-10.7% [at 11.4 µM] (inactive)
CC1(C)Cc2ccccc2C2=NNC(=O)C2=N1	25.1 µM (active)	
CN(C)c1ccc(NC(=O)Nc2nc(C(N)C3CCCCC3)cs2)cc1 (stereo not given)	inactive	
CC1CCCCN1C(=O)C1CCN(c2nc(-c3ccccc3)nc3c2CCC3)CC1 (stereo not given)	22.4 µM (active)	
CCOc1ccc(/C=C/[N+](=O)[O-])c2ccccc12	15.8 µM (active)	
Cc1cc(N2CCN(C)CC2)ccc1NC(=O)c1ccc(-c2ccc(Cl)cc2)o1	inactive	
Cn1c(=O)c2cc(NC(=O)Nc3cccnc3)ccc2n1Cc1ccc(Cl)cc1	inactive	
N#Cc1nc(COc2ccc(-c3ccccc3)cc2)oc1NCc1cccnc1	3.55 µM (active)	
Cc1cccc(OCC(=O)Nc2ccc3c(c2)nc(CCN2CCN(c4ccccn4)CC2)n3C)c1	14.1 µM (active)	
Cc1cc2nc(-c3nnnn3Cc3ccccc3)c(=O)[nH]c2cc1C		-9.85% [at 11.4 µM] (inactive)
CCc1ccc(/C=C/C(=O)c2cc(Br)ccc(=O)c2O)cc1	inactive	
Cc1cccc(N2CCN(C(=O)CC(NC(=O)c3ccccc3Cl)c3ccccc3)CC2)c1C (stereo not given)	25.1 µM (active)	
O=C(C1CC(=O)N(c2ccc3c(c2)OCCO3)C1)N1CCN(c2ccccc2)CC1 (stereo not given)		-8.65% [at 11.4 µM] (inactive)
O=C(NC1C=CS(=O)(=O)C1)c1sc2ccccc2c1Cl (stereo not given)		-11.1% [at 11.4 µM] (inactive)
COCCCNCCCOc1ccc(Cl)cc1C(C)(C)C	22.4 µM (active)	
COc1ccc(NC(=S)N(CCCN2CCOCC2)Cc2cn(C)c3ccccc23)cc1	inactive	

SMILES	Potency	activity change, negative = inhibition
O=C(c1ccc2c(c1)OCO2)N(Cc1cccs1)C1(C(=O)NC2CCCCC2)CCCCC1	28.2 µM (active)	
c1ccc2c(c1)c1c(c3ccccc32)CN2CCCC2C1 (stereo not given)	inactive	
Cc1cccc(NC(=O)c2ccc(S(=O)(=O)N(C)c3ccccc3)cc2)n1	14.1 µM (active)	
O=C(Nc1nnc(C2CC2)o1)c1ccc(S(=O)(=O)N2CCCc3ccccc32)cc1	7.08 µM (active)	
O=C(N/N=C\c1c(O)ccc2ccccc12)c1cncc(Br)c1	0.282 µM (active)	
O=C(NN=Cc1c(O)ccc2ccccc12)c1ccc2c(c1)OCO2	2.24 µM (active)	
Cc1cc(C)nc(NNS(=O)(=O)c2ccc(F)c(Cl)c2)n1		-15.9% [at 11.4 µM] (inactive)
N#C/C(=C\c1ccc([N+](=O)[O-])o1)c1nc2ccccc2[nH]1	22.4 µM (active)	
COc1cc([N+](=O)[O-])cc(/C=N/NC(=O)C(C)Nc2cccc3ccccc23)c1O (stereo not given)		8.76% [at 11.4 µM] (inactive)
COc1ccc2nc(C)cc(SCC(=O)N/N=C/c3ccc(O)cc3O)c2c1	11.2 µM (active)	
CN(C)CCNC(=O)c1cccc(-c2cnc3c(NC=O)cc(/C=C/c4ccccc4)cn23)c1	inactive	
CCn1c2ccccc2c2cc(/C=N/NC(=O)c3ccncc3)ccc21	2.82 µM (active)	
CC1(C)Cc2c(c(-c3ccco3)nc3sc4c(NCCN5CCOCC5)ncnc4c23)CO1	inactive	
COCC(=O)OC/C(O)=C(\C#N)c1nc2ccccc2[nH]1		-13.1% [at 11.4 µM] (inactive)
Cc1ccccc1NC(=O)Nc1nc(C(N)C2CCCCC2)cs1 (stereo not given)	inactive	
CC(=O)Nc1ccc(C(=O)N/N=C/c2cc(Br)cc(Br)c2O)cc1	11.2 µM (active)	
CCOC(=O)c1c(NC(=O)COC(=O)CNC(=O)c2ccco2)sc(C)c1C		24.5% [at 11.4 µM] (inactive)
CCSc1nc2ccccc2n1C(=O)/C=C\c1ccc(OC)c(OC)c1	14.1 µM (active)	
CCn1c(CCC(=O)Nc2nc3c(s2)CCCC3)nc2cc(S(=O)(=O)N(C)C)ccc21		4.42% [at 11.4 µM] (inactive)
Nc1ccc(Oc2ccccc2-c2ccccc2)cc1	2 µM (active)	
OC(c1ccccc1)(c1nc(-c2cc3ccccc3o2)cs1)C(F)(F)F (stereo not given)	inactive	
Cc1ccccc1C(=O)N/N=C/c1ccc([N+](=O)[O-])s1	11.2 µM (active)	
COc1cccc(-c2cc3nc(-c4ccccc4)cc(N4CCN(C(=O)c5ccoc5)CC4)n3n2)c1	3.16 µM (active)	

SMILES	Potency	activity change, negative = inhibition
CC(=O)c1cccc(-c2csc3ncnc(Sc4nnnn4C)c23)c1	8.91 µM (active)	
CC(C)[C@H](CO)Nc1nc(NCc2ccc(S(N)(=O)=O)cc2)c2ncn(C(C)C)c2n1		41.8% [at 11.4 µM] (inactive)
CN(C)S(=O)(=O)c1cccc(N2C(=O)CC3(CCCCC3)CC2=O)c1		-19.6% [at 11.4 µM] (inactive)
CC(C)(C)OC(=O)NNc1c2ccccc2nc2ccccc12	2.24 µM (active)	
CCCC(=O)NC(c1ccc(C)cc1)c1ccc2cccnc2c1O (stereo not given)	2 µM (active)	
OCCN(Cc1ccccc1)CC(O)COc1ccc(-c2ccccc2)cc1 (stereo not given)	inactive	
CC(=O)Oc1ccc(N(C(C)=O)S(=O)(=O)c2ccc(C)cc2C)c2ccccc12	17.8 µM (active)	
CCC(=O)NC(c1ccc(OC)c(OC)c1)c1cc(Cl)c2cccnc2c1O (stereo not given)	1.41 µM (active)	
O=C(Nc1ccc2oc(=O)ccc2c1)c1ccc(-c2cccc(Cl)c2)o1	inactive	
Cc1cc(C)c2c(CC(=O)Nc3ccc(Cl)cn3)coc2c1		21.1% [at 11.4 µM] (inactive)
Cc1cc(C)c2c(N)c3cccc(C)c3nc2n1	10 µM (active)	
Oc1cccc(C(O)CNCc2ccc(-c3ccccc3)cc2)c1 (stereo not given)	inactive	
Cc1ccc(C(=O)N/C(=C/c2ccc(-c3ccc([N+](=O)[O-])cc3)o2)C(=O)NCCCN(C)C)cc1	inactive	
CCCCC(=O)NC(c1ccccc1)c1ccc2cccnc2c1O (stereo not given)	3.98 µM (active)	
Cc1cc(=O)oc2c1c(C)nn2-c1cccc(Cl)c1		-12.8% [at 11.4 µM] (inactive)
Cc1cc(C)c(O)c(CN(C)Cc2cc(Cl)cc(Cl)c2O)c1	10 µM (active)	
Cc1cccc2sc(N(CCCN(C)C)C(=O)c3ccco3)nc12	inactive	
CN(C)CCNc1cccc2sc3ccc(O)cc3c(=O)c12	14.1 µM (active)	
Oc1ccc(CN2CCC(Cc3ccccc3)CC2)c2cccnc12		-19.8% [at 11.4 µM] (inactive)
O=[N+]([O-])c1c(Nc2ccccn2)cc(Cl)c2nonc12	11.2 µM (active)	
O=C(O)CCn1cc(/C=C/C(=O)c2ccc(Cl)cc2)c(-c2ccc(Br)cc2)n1	10 µM (active)	
